High-throughput results from PubChem.
MARV entry inh – Marburg virus entry inhibition | AID 540276 | 1.8% of 300,000 active | Marburg virus pseudotyped entry inhibition, cell reporter | Potency, µM (titrated, usually from 37.8 µM), for inactives: at the highest dose activity change, negative = inhibition, most hits filed as inhibitors; calls by dose curve; tested in HEK293 cells; note: potency is the fitted concentration of half-maximal effect
LASV entry inh – blocks Lassa virus binding to or entry into cells; Potency, µM (highest dose often 37.9 µM), without a hit: at the top dose activity change, negative = inhibition, most hits filed as inhibitors; Lassa virus pseudotype entry inhibition, cell reporter; AID 540256; 1.2% of 300,000 active; calls by dose curve; tested in HEK293 cells; note: potency is the fitted concentration of half-maximal effect; nearly all actives have a fitted effect of over 50% in size
HCMV inh – inhibitors of human cytomegalovirus; HFF cells, HCMV-luciferase reporter, 72 h; active compounds read low; activity change, negative = inhibition, % at 57.5 µM; 4.5% of 410,000 active; in the data active = activity change below about -60%; inconclusive = no clear call, values can overlap the other calls; inactive = above about -39%
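Compounds were evaluated in HFFs infected with an HCMV luciferase reporter virus (MOI 1 PFU/cell). Luciferase in lysates collected 72 h post infection served as the replication measure.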
HCV inhibitor – blocks hepatitis C virus. Huh7.5.1 HCVcc-Cre infection, luciferase reporter, 44 h. Potency, µM (doses to about 41.8 µM), for the others: top-dose activity change, negative = inhibition, usual class: inhibitors. 3.4% of 340,000 active. AID 651820; active = well fitted inhibition curve with a large enough effect; inconclusive = small, poorly fitted or top-dose-only effect, or another doubt; inactive = no such curve, though single readings can be large or run the other way; note: potency is the fitted concentration of half-maximal effect
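Infectious HCVcc-Cre (~0.5 moi) was added to cells just after compound, with cells seeded 4 h earlier at 1,000 per well. Luciferase activity after 44 h culture reported infection; substrate was incubated 15 min at room temperature before reading.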
FMDV inh – blocks foot and mouth disease virus. 1.2% of 410,000 active. Potency, µM (highest dose often 57.9 µM), inactives show top-dose activity change, negative = inhibition, actives largely listed as inhibitors. FMDV antiviral cell-based qHTS; calls by dose curve; tested in HEK293T cells; note: read-out not given here; potency is the fitted concentration of half-maximal effect; nearly all actives have a fitted effect of over 45% in size
Starred values were filed as active, the others as inactive; ? = inconclusive; nt = no result shown; [ ] = dose if it differs, or a comment. Shown are actives, neighbours in structure and some others; about 7.9% of the full set was active somewhere. % is set by controls: 0 for no effect and ±100 for the full control effect.

SMILES	MARV entry inh	LASV entry inh	HCMV inh	HCV inhibitor	FMDV inh
c1ccc2c(-c3nc(C4CCCCC4)no3)cc(-c3ccncc3)nc2c1	?	-16%	nt	8.9µM*	-21%
CCOC(=O)N1CCc2c(sc(NCc3ccc(OC)c(OC)c3OC)c2C(=O)Nc2ccc(OC)cc2OC)C1	nt	?	-80*	nt	?
CCC(C(=O)NCCCN1CC(C)CC(C)C1)n1nc(C)c2sc3ccccc3c2c1=O (configuration not stated)	nt	nt	-73*	-13%	0%
CCOC(=O)c1c(NC(=O)c2ccc(S(=O)(=O)N3CCC(C)CC3)cc2)sc2c1CCN(C)C2	nt	0%[46.1 µM]	-82*	nt	-18%
Cc1cccc(Nc2nnc(-c3ccc(N4CCOCC4)c([N+](=O)[O-])c3)c3ccccc23)c1	2.2µM*	10µM*	-68*	14µM*	-13%
CN(c1ccccc1)c1ccc(/C=C(\C#N)c2nnc3n2CCCCC3)cc1[N+](=O)[O-]	?	7.1µM*	-78*	?	-8%
COc1ccc(N2CC(C(=O)Nc3cc(C(F)(F)F)ccc3N3CCCC3)CC2=O)c(OC)c1 (configuration not stated)	?	?	?	?	-19%
CCN1CCc2c(sc(-n3cccc3)c2C(C)NC(=O)Nc2ccccc2C)C1 (configuration not stated)	nt	-2%[46.1 µM]	-67*	nt	27%
Nc1cc(Cl)ccc1C(=O)OCC(=O)NCC1CCCO1 (configuration not stated)	5%[46.1 µM]	-24%[46.1 µM]	-14	10%	15%
COc1cc(/C=C2\SC(N)=NC2=O)ccc1O	?	-2%[46.1 µM]	-75*	?	14%
COc1ccc(Nc2cc(C)c3cc(NC(=O)c4cc(OC)cc(OC)c4)ccc3n2)cc1	nt	-17%[46.1 µM]	-77*	nt	-5%
CCn1c(C(=O)N2CCCC(C(=O)N3CCN(c4ccccc4)CC3)C2)cc2sccc21 (configuration not stated)	?	nt	-22	nt	-21%
COc1ccc(OC)c(S(=O)(=O)N/N=C\c2ccc3c(c2)OCO3)c1	5%[46.1 µM]	12%[46.1 µM]	24	-2%	50%
O=C(NCC1CCCO1)c1ccc2c(c1)N(Cc1ccccc1)C(=O)CS2 (configuration not stated)	nt	nt	-74*	5%	-18%
CCN(CC)CCN1C(=O)c2cccc3cc(N)cc(c23)C1=O	10µM*	-24%	-99*	-4%	?
CN(C(=O)C(Cl)Cl)C1CC2C=CC1C2 (configuration not stated)	?	9%[46.1 µM]	36	?	-7%
O=C(COc1ccc([N+](=O)[O-])cc1)Nc1ccc2[nH]c(=O)[nH]c2c1	21%	-4%	-3	8%	-13%
CC(C)CN(C(=O)COC(=O)Cc1ccc(Cl)cc1)c1c(N)n(Cc2ccccc2)c(=O)[nH]c1=O	-5%	?	-31	?	-2%
COc1cccc(NC(=O)C(=O)NCCCn2ccnc2)c1	-9%[46.1 µM]	20%	-64*	14%	45%
O=C1C(=O)N(C2CCCC2)C(=O)N1Cc1c(F)cccc1Cl	-5%[46.1 µM]	18%	-7	15%	-17%
CCCCc1c(-c2ccccc2OC)ncn1C1CCCC1	nt	nt	-94*	nt	0%
CC1CCCC(=O)CCC/C=C/c2cc(O)cc(O)c2C(=O)O1 (configuration not stated)	nt	nt	nt	nt	-21%
CCOCCOC(=O)c1[nH]c2c(c1C)C(=O)CC(c1ccc(N(C)C)cc1)C2 (configuration not stated)	nt	nt	-25	?	?
COc1ccc2cc(C(=O)C3CCCN(Cc4cccc(C)n4)C3)ccc2c1 (configuration not stated)	22µM*	?	-67*	?	?
Cc1ccccc1-n1c(SCC(=O)c2ccccc2)nnc1-c1ccc(F)cc1	nt	?	?	nt	26%
SMILES	MARV entry inh	LASV entry inh	HCMV inh	HCV inhibitor	FMDV inh
COc1ccc2c3n([n+]([O-])c2c1)C(C)CN=C3c1ccc(Cl)cc1 (configuration not stated)	nt	nt	50	nt	nt
CN(C(=O)/C=C/c1ccc2c(c1)OCO2)c1ccccc1	-8%	4%	0	8%	42%
COC(=O)[C@](NC(C)=O)(Nc1nc2ccc(S(C)(=O)=O)cc2s1)C(F)(F)F	0%	nt	nt	nt	nt
COc1ccc(-c2csc(Nc3ccc(C)cn3)n2)cc1OC	nt	nt	-20	13µM*	-10%
O=C(c1cc(-c2ccc(O)cc2)on1)N1CCN(c2ccc(F)cc2)CC1	nt	nt	-63*	?	-30%
COc1ccc(CC(=O)Nc2ccc3nc(Nc4ccc(OC)cc4)cc(C)c3c2)cc1	nt	11%[46.1 µM]	-86*	nt	-29%
Cc1nc2c(nc1C)C(=O)c1ccccc1C2=O	14µM*	?	?	?	?
COC(=O)C1=C(C)N=C2S[C@H](C)C(=O)N2[C@@H]1c1cccc(F)c1	-10%	nt	nt	nt	nt
Clc1cccc(-c2nnc(SCc3nc4ccccc4[nH]3)n2Cc2ccco2)c1	0%	-12%	?	-27%	-23%
O=c1cc(-c2ccccc2F)oc2ccccc12	17%	-6%	53	?	39%
O=S(=O)(c1ccccc1)N1N=C(c2ccc(Br)cc2)CC1c1ccco1 (configuration not stated)	nt	nt	-60*	?	-10%
COc1cc2c(c(OC)c1OC)-c1c(cc3c(c1O)OCO3)C[C@@H](C)[C@@H](C)C2	nt	nt	?	-29%	?
COc1ccc(C2NCCc3c2[nH]c2ccccc32)cc1CN1CCc2cc(OC)c(OC)cc2C1C (configuration not stated)	nt	nt	nt	11µM*	-15%
CN(C(=O)c1ccc(NC(=O)Cc2cccc(NC(=O)C3CCN(C(=O)C4CCCC4)CC3)c2)cc1)C1CC1	nt	nt	6	5%[8.37 µM]	17%
Cc1ccc(C)c(-c2[nH]ncc2CN2CCCC(CO)(Cc3ccccc3C)C2)c1 (configuration not stated)	25µM*	nt	-8	13µM*	-25%
CCC1=[N+](CC(=O)c2ccc(C)cc2)CCn2c(C)ccc21	-2%	0%	-63*	?	-23%
O=c1c(N=Nc2ccc(O)cc2)c(-c2ccccc2)[nH]n1-c1ccc([N+](=O)[O-])cc1	2%	-18%	-12	?	-21%
O=Cc1cn(Cc2cccc(F)c2)c2ccccc12	?	?	2	5%	?
Cc1cc(Nc2ccc(Br)cc2)nc(C)n1	18%[46.1 µM]	19%[46.1 µM]	21	nt	51%
Cc1ccc(C)c2[nH]c(=O)c(CN(CC3CCCO3)C(=S)NCc3ccco3)cc12 (configuration not stated)	?	-24%[46.1 µM]	0	?	7%
O=C(O)c1ccc(S(=O)(=O)/N=C2\C=C(Nc3ccccc3F)C(=O)c3ccccc32)cc1	?	?	-98*	10µM*	?
Nc1nc(C2CC2)c(Sc2sc(N)nc2C2CC2)s1	?	2.5µM*	-72*	-7%	25µM*
Cc1cccc(NC(=O)COc2cccc3c2CCN(C)C3=O)c1C	-6%[46.1 µM]	4%	-6	?	?
Cc1cc(NC(=O)c2ccccc2)n(-c2nc3ccccc3[nH]2)n1	nt	nt	17	?	-20%
CC(C)c1ccc(S(=O)(=O)/N=C2\C=C(NS(=O)(=O)c3ccccc3)C(=O)c3ccccc32)cc1	9%[46.1 µM]	26%[46.1 µM]	-31	-13%	18%
CCC(=O)N1CCc2cc(Br)cc(S(=O)(=O)NC3CCN(Cc4ccccc4)CC3)c21	?	2.2µM*	?	?	17%
O=C(CCS(=O)(=O)c1nc(-c2cccs2)cc(C(F)(F)F)n1)Nc1ccc(F)c(Cl)c1	27%[46.1 µM]	?	-99*	nt	35µM*
